{
  "source": "PubChem BioAssay AID2153",
  "about": "(The Scripps Research Institute Molecular Screening Center, 2009)",
  "note": "The campaign covered roughly 2,400 compounds. About 2,000 (83%) were called active. The set was probably picked from earlier hits. The list is a sample of the results. Values without a mark were called inactive.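 Rule for the calls: active = inhibition above the solvent-only control well mean plus 3 SD, limit set per screening run (cut at about 23% in these data); inactive = the rest.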",
  "data": [
    {"molecular_target": "Guanyl-specific ribonuclease T1 (Aspergillus oryzae (strain ATCC 42149 / RIB 40)) (UniProt P00651)", "sequence (P00651 whole entry, looked up)": "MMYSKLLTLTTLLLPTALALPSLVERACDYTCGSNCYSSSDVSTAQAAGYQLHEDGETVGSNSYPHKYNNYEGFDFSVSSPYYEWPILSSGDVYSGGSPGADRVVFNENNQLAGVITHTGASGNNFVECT", "assay": "blockers of Aspergillus RNase T1 cleavage – biochemical, fluorescence polarization, counter-screen for TPT1 inhibitor project (AID 2153);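 note: plate controls were DMSO wells with enzyme for no effect and wells without RNase T1 for full effect; inhibitors block cleavage so intact labeled substrate keeps polarization high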", "details": "1536-well, at 5 µM, hits give high values", "values": [
      {"smiles": "COc1ccc(C2=NN(C(=O)c3ccccc3C(=O)O)C(c3ccccc3O)C2)cc1", "note": "(stereo not given)", "inhibition": "37.9% (active)"},
      {"smiles": "CCOc1ccc(/C=C2\\SC(=S)N(NC(=O)c3ccncc3)C2=O)cc1OC", "inhibition": "65.5% (active)"},
      {"smiles": "CCOC(=O)c1c(CC(C)C)csc1/N=C/C1=C(O)CCCC1=O", "inhibition": "17.9%"},
      {"smiles": "CC(C)(C)c1ccc(/C=C2\\Oc3c(ccc(O)c3CN3CCN(CCO)CC3)C2=O)cc1", "inhibition": "45.6% (active)"},
      {"smiles": "C[n+]1ccc(/C=C/c2c[nH]c3ccccc23)cc1", "inhibition": "63.7% (active)"},
      {"smiles": "Cc1ccc2[nH]c(=O)c(CN3CCCCC3)c(-c3ccccc3)c2c1", "inhibition": "3.06%"},
      {"smiles": "CCN1/C(=C\\c2ccc3ccccc3[n+]2CC)Sc2cc(C)ccc21", "inhibition": "88.3% (active)"},
      {"smiles": "CN1C(=O)/C(=C\\c2ccc(-c3ccccc3)o2)SC1=S", "inhibition": "96.2% (active)"},
      {"smiles": "Cc1ccc(CSCC2Nc3ccc(C(=O)N4CCN(c5ccc(F)cc5)CC4)cc3NC2=O)cc1", "note": "(stereo not given)", "inhibition": "22.8% (active)"},
      {"smiles": "O=C(Cc1nc2ccccc2[nH]c1=O)c1ccc(Cl)cc1", "inhibition": "65.7% (active)"},
      {"smiles": "O=C(CN1C(=O)c2ccccc2C1=O)NCc1ccc(C(=O)O)cc1", "inhibition": "15.9%"},
      {"smiles": "Cc1ccc(N=C2NC(=O)/C(=C/C=C/c3ccco3)S2)cc1C", "inhibition": "30.5% (active)"},
      {"smiles": "CCC(c1nnnn1Cc1ccco1)N(Cc1cc2cc(OC)ccc2[nH]c1=O)C1CCCCC1", "note": "(stereo not given)", "inhibition": "17.9%"},
      {"smiles": "CN=c1scc(-c2cc(OC)ccc2OC)n1/N=C/c1c(C)[nH]c2ccccc12", "inhibition": "32.1% (active)"},
      {"smiles": "C=CCC1=C/C(=C\\c2c(N)n3nc(CC(=O)N4CCOCC4)sc3nc2=O)C=C(OC)C1=O", "inhibition": "106% (active)"},
      {"smiles": "Cc1ccc(Nc2nc(Cl)c(C=O)s2)cc1", "inhibition": "77.2% (active)"},
      {"smiles": "Cc1ccc(Nc2ccccc2N)cc1", "inhibition": "36% (active)"},
      {"smiles": "NC(=O)c1c(Nc2nc3c(F)cccc3s2)sc2c1CCCC2", "inhibition": "97.8% (active)"},
      {"smiles": "CCN(CC)C(=O)CSC(Nc1cccc(F)c1)=C(C#N)C#N", "inhibition": "61.1% (active)"},
      {"smiles": "CCOC(=O)/C(C#N)=C/c1ccc(N2CCN(Cc3ccccc3)CC2)cc1", "inhibition": "92.8% (active)"},
      {"smiles": "Cn1ccc(=NC=C(C#N)C#N)c2ccccc21", "inhibition": "31.9% (active)"},
      {"smiles": "Nc1c(C(=O)c2cccs2)sc2nsc(SCCN3CCCCC3)c12", "inhibition": "73.8% (active)"},
      {"smiles": "Cc1ccc(S(=O)(=O)N(C)c2nc3ccccc3n3c(C(C)C)nnc23)cc1", "inhibition": "3.03%"},
      {"smiles": "Cc1cc(O)c(C(=O)/C=C/c2c(F)c(F)c(F)c(F)c2F)c(=O)o1", "inhibition": "81.2% (active)"},
      {"smiles": "COc1ccc(N=C(C)c2sc3ccccc3c2O)cc1", "inhibition": "82.8% (active)"},
      {"smiles": "COc1cc(/C=C(\\C#N)c2nc3c(s2)CC(C)CC3)ccc1O", "note": "(stereo not given)", "inhibition": "125% (active)"},
      {"smiles": "Cc1ccc2cc(/C=N/Nc3ccc(C(=O)O)cc3)c(Cl)nc2c1", "inhibition": "46.9% (active)"},
      {"smiles": "CS(=O)(=O)c1ccc2c(c1)SC1=NC(=O)/C(=C/c3ccco3)C(=N)N12", "inhibition": "60.6% (active)"},
      {"smiles": "CN(C)c1ccc(/C=C2\\NC(=S)N(Cc3ccccc3)C2=O)cc1", "inhibition": "144% (active)"},
      {"smiles": "Cn1cccc1/C=C1\\SC(=S)N(NC(=O)c2ccc(Cl)cc2)C1=O", "inhibition": "113% (active)"},
      {"smiles": "CCOc1ccc(-n2c(O)c(/C=N/c3ccnn3Cc3ccncc3)c3ccccc3c2=O)cc1", "inhibition": "92% (active)"},
      {"smiles": "O=C(/C=C/c1ccc(N2CCOCC2)cc1)c1ccccc1", "inhibition": "91.3% (active)"},
      {"smiles": "Cc1ccc(CC2S/C(=C(/C#N)C(=O)N3CCOCC3)N(c3ccccc3)C2=O)cc1", "note": "(stereo not given)", "inhibition": "14.3%"},
      {"smiles": "Cc1sc2nc(COC(=O)C(NC(=O)c3ccc(Cl)cc3Cl)C(C)C)[nH]c(=O)c2c1C", "note": "(stereo not given)", "inhibition": "66.8% (active)"},
      {"smiles": "CN1/C(=C\\C=C2\\N=C(c3ccc(F)cc3)OC2=O)C(C)(C)c2ccccc21", "inhibition": "140% (active)"},
      {"smiles": "Cc1c(C(=O)OC(C)C)sc(NC(=O)c2cccnc2)c1C#N", "inhibition": "38.8% (active)"},
      {"smiles": "CC[n+]1cc(C)ccc1/C=C/c1ccc(N(C)C)cc1", "inhibition": "51.2% (active)"},
      {"smiles": "COc1ccc(Cc2nc(-c3ccccn3)no2)cc1OC", "inhibition": "13.1%"},
      {"smiles": "Cc1c(CC(=O)N2CCN(C(=O)C3COc4ccccc4O3)CC2)c(=O)oc2c(O)c(O)ccc12", "note": "(stereo not given)", "inhibition": "8.71%"},
      {"smiles": "Cc1cc(/C=N/Nc2ccc([N+](=O)[O-])cn2)c(C)n1-c1cccc(C(=O)O)c1", "inhibition": "62.8% (active)"},
      {"smiles": "CC1CCN(C(=O)c2ccc3c(c2)NC(=O)CN3)CC1", "inhibition": "52.2% (active)"},
      {"smiles": "COc1cc(N2CCCC2)c(OC)cc1/C=C(/C#N)c1cccc(Br)c1", "inhibition": "91.3% (active)"},
      {"smiles": "CCOc1cc(/C=C(\\C#N)c2nc(-c3cccs3)c(NC(C)=O)s2)ccc1O", "inhibition": "95.6% (active)"},
      {"smiles": "CCN1/C(=C/c2ccc3ccc(C)cc3[n+]2CC)Sc2ccccc21", "inhibition": "59.6% (active)"},
      {"smiles": "Cc1ccc(-c2nn(-c3ccccc3)cc2/C=C2\\SC(=S)N(CCCCCC(=O)O)C2=O)o1", "inhibition": "73.6% (active)"},
      {"smiles": "CC(=O)c1cc(NC(=O)c2ccccc2)c(=O)oc1/C=C/N(C)C", "inhibition": "123% (active)"},
      {"smiles": "COc1cc(/C=C2/C(=O)NN(c3cccc(Cl)c3)C2=O)cc(Br)c1O", "inhibition": "150% (active)"},
      {"smiles": "CCn1c(/C=C/c2ccc([N+](=O)[O-])o2)nc2ccccc2c1=O", "inhibition": "49.4% (active)"},
      {"smiles": "Cc1cccc(COc2ccccc2/C=N/Nc2ccc([N+](=O)[O-])cc2)c1", "inhibition": "98.6% (active)"},
      {"smiles": "Oc1ccc(/C=N/Nc2nc(-c3ccccc3F)nc3ccccc23)c(O)c1", "inhibition": "41.4% (active)"},
      {"smiles": "CCC(=C/c1sc2ccc3ccccc3c2[n+]1C)/C=C1\\Sc2ccc3ccccc3c2N1C", "inhibition": "104% (active)"},
      {"smiles": "Fc1ccc2nc(Nc3nc4c(s3)CCCC4)sc2c1", "inhibition": "37.5% (active)"},
      {"smiles": "NNC(=O)c1oc2nc(-c3ccccc3)cc(-c3ccco3)c2c1N", "inhibition": "43.8% (active)"},
      {"smiles": "CC(=O)n1c(C=Nc2ccccc2)c(O)c2ccccc21", "inhibition": "84.6% (active)"},
      {"smiles": "COc1cc2c(cc1O)[C@H](Cc1ccc(Oc3cc(C[C@@H]4NCCc5cc(OC)c(O)cc54)ccc3O)cc1)NCC2", "inhibition": "44.2% (active)"},
      {"smiles": "Cc1cc(C)c(/C=C2\\C(=O)Nc3ccccc32)[nH]1", "inhibition": "118% (active)"},
      {"smiles": "CCOc1ccc2nc(/N=C/c3nc(-c4ccccc4)oc3O)sc2c1", "inhibition": "65.4% (active)"},
      {"smiles": "N#C/C(=C/c1ccc(N2CCCCC2)o1)C(=O)NCCc1c[nH]c2ccccc12", "inhibition": "170% (active)"},
      {"smiles": "O=C(N/N=C/c1sc(N2CCCCC2)nc1-c1cccs1)c1cccnc1", "inhibition": "51.2% (active)"},
      {"smiles": "O=C(O)C(c1ccccc1)N1C(=O)/C(=C\\c2ccc(-c3cccc(Cl)c3)o2)SC1=S", "note": "(stereo not given)", "inhibition": "146% (active)"}
    ]}
  ]
}
